Inconclusive results are not listed. The source made the active and inactive calls. Unless noted, calls follow the shape of the dose curve; as a rule, active = well fitted curve in the direction sought with a large enough effect in the repeat runs; inconclusive = weak or mixed curves; inactive = no such curve, though single readings can be large; an effect the other way counts as inactive or inconclusive.
Columns and labels:
[1] = qHTS assay to test for compound auto fluorescence at 535 nm (green) in HEK293 cells (AID 720680); conditions: green autofluorescence 485/535 nm; series mostly up to 91.3 µM
[2] = qHTS assay to test for compound auto fluorescence at 460 nm (blue) in HEK293 cell free culture (AID 720681); conditions: cell-free medium, autofluorescence 405/460 nm (blue); series mostly up to 91.3 µM
Method in brief: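 Compounds were added to cell-free DMEM with 10% FBS and fluorescence read directly. The blue channel used 405 nm excitation and 460 nm emission, with triamterene as the reference fluorophore.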

[3] = qHTS assay to test for compound auto fluorescence at 535 nm (green) in HEK293 cell free culture (AID 720682); conditions: cell-free medium, green autofluorescence 485/535 nm, stronger effect = higher value; series mostly up to 91.3 µM
Method in brief: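 Steps: dispense DMEM/10% FBS into empty wells; pin in compound or DMSO; measure fluorescence at 485/535 nm. Values are fluorescein equivalents.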

[4] = qHTS assay to test for compound auto fluorescence at 590 nm (red) in HEK293 cell free culture (AID 720683); conditions: cell-free medium autofluorescence, Ex540/Em590 red; series mostly up to 91.3 µM
Method in brief: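 Cell-free wells of DMEM with 10% FBS received compound, and intrinsic fluorescence was read at excitation/emission 540/590 nm. Values expressed as equivalence to Rose Bengal sodium.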

[5] = qHTS assay to test for compound auto fluorescence at 590 nm (red) in HepG2 cell free culture (AID 720684); conditions: cell-free medium autofluorescence, red 540/590 nm; series mostly up to 91.3 µM
Method in brief: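 Compound was pinned into wells holding MEM with 10% FBS and no cells, and red fluorescence was read at Ex/Em 540/590 nm. Signal is expressed as auto fluorescence equivalency relative to Rose Bengal sodium.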

[6] = qHTS assay to test for compound auto fluorescence at 460 nm (blue) in HepG2 cell free culture (AID 720685); conditions: Cell-free culture medium, blue autofluorescence 405/460 nm; series mostly up to 91.3 µM
Method in brief: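 Compound (23 nL) or DMSO pinned into cell-free MEM with 10% FBS; blue fluorescence read at 405/460 nm excitation/emission, expressed as auto-fluorescence equivalency to triamterene.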

[7] = qHTS assay to test for compound auto fluorescence at 535 nm (green) in HepG2 cell free culture (AID 720686); conditions: Cell-free medium, green autofluorescence 485/535 nm; series mostly up to 91.3 µM
[8] = qHTS assay to test for compound auto fluorescence at 460 nm (blue) in HepG2 cells (AID 720687); conditions: autofluorescence 405/460 nm, 1 h; series mostly up to 91.3 µM
Method in brief: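 HepG2 cells in MEM with 10% FBS, attached overnight at 37 C, were exposed to compound or DMSO for 1 hr at 37 C, 5% CO2. Blue fluorescence was read at 405/460 nm, with triamterene as reference fluorophore.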

[9] = target: Glucocorticoid receptor (Homo sapiens) (UniProt P04150); assay: qHTS assay to identify small molecule agonists of the glucocorticoid receptor (GR) signaling pathway (AID 720691; active = well fitted activation curve with a large enough effect in the signal ratio in the repeat runs, not every such curve was filed as active; the % refers to the signal ratio); conditions: GR-bla HeLa, beta-lactamase reporter ratio, 18 h; series mostly up to 62.4 µM
Chain of Glucocorticoid receptor (Homo sapiens) (P04150 whole entry, looked up): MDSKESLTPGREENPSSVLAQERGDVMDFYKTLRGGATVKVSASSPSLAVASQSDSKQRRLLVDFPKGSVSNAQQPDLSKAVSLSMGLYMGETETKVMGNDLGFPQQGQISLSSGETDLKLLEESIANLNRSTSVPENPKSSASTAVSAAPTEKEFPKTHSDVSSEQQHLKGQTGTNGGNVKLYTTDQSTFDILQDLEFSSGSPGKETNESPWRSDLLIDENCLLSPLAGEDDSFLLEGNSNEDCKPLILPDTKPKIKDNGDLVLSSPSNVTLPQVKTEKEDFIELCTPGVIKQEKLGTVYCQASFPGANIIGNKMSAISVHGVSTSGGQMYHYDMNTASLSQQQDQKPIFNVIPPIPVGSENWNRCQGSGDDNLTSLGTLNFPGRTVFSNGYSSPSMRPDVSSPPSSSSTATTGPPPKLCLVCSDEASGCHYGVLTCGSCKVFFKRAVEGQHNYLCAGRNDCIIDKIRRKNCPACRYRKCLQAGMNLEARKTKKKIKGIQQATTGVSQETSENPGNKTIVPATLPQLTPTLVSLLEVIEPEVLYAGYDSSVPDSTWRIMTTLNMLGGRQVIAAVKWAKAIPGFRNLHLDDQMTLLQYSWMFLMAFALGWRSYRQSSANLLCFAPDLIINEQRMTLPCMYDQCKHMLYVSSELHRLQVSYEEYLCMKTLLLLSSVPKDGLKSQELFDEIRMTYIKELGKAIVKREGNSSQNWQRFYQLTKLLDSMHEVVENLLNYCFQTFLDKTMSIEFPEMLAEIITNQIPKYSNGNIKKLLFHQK
Method in brief: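 Fluorescence intensity from LiveBLAzer B/G FRET substrate (2 h, room temperature) reports beta-lactamase expression driven by the glucocorticoid response element in GR-bla HeLa cells after 18 h compound exposure at 37 C.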

[10] = qHTS assay to identify small molecule antagonists of the glucocorticoid receptor (GR) signaling pathway - cell viability counter screen (AID 720693); conditions: GR-bla HeLa viability, CellTiter-Glo luminescence, 18 h, with 5 nM dexamethasone present; series mostly up to 58.5 µM; also: nearly all actives have a fitted effect of over 55% in size
[11] = qHTS assay for identifying genotoxic compounds that show differential cytotoxicity against isogenic chicken DT40 cell lines with known DNA damage response pathways - wild type cell line (AID 743012); conditions: DT40 wild type chicken cells viability, CellTiter-Glo, 40 h; series mostly up to 68.4 µM; also: nearly all actives have a fitted effect of over 60% in size; also: potency is read from the fitted curve at half-maximal effect
Method in brief: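 Wild type DT40, 300 cells/well, ~0.5 h settle at 37 C/5% CO2; compounds in DMSO added by pintool; 40 h at 37 C/5% CO2; CellTiter-Glo, 30 min RT; luminescence.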

[12] = qHTS assay for identifying genotoxic compounds that show differential cytotoxicity against isogenic chicken DT40 cell lines with known DNA damage response pathways - Rev3 mutant cell line (AID 743014); conditions: chicken DT40 Rev3-/- viability, CellTiter-Glo, 40 h; series mostly up to 68.4 µM; also: nearly all actives have a fitted effect of over 55% in size; also: potency is read from the fitted curve at half-maximal effect
[13] = qHTS assay for identifying genotoxic compounds that show differential cytotoxicity against isogenic chicken DT40 cell lines with known DNA damage response pathways - Rad54/Ku70 mutant cell line (AID 743015); conditions: DT40 Rad54/Ku70 mutant viability, CellTiter-Glo, 40 h; series mostly up to 66.8 µM; also: nearly all actives have a fitted effect of over 60% in size; also: potency is read from the fitted curve at half-maximal effect
[14] = qHTS assay to identify small molecule antagonists of the androgen receptor (AR) signaling pathway - cell viability counter screen (AID 743033; also: nearly all actives have a fitted effect of over 45% in size); conditions: AR-bla HEK293 viability, CellTiter-Glo luminescence, 16 h; series mostly up to 58.5 µM
[15] = qHTS assay to identify small molecule antagonists of the androgen receptor (AR) signaling pathway using the MDA cell line - cell viability counter screen (AID 743041; also: nearly all actives have a fitted effect of over 45% in size); conditions: MDA-kb2 viability, CellTiter-Fluor, 16 h, cells co-treated with R1881 androgen agonist; series mostly up to 70.3 µM
Method in brief: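 MDA-kb2 AR-luc cells (MMTV-luciferase, AR/GR responsive) treated with compounds plus R1881 agonist for 16 h at 37C. CellTiter-Fluor added at 15.5 h; fluorescence read after 30 min in the same wells.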
% is scaled to controls: 0 for no effect and ±100 for the full control effect.

Cc1ccc(C=O)cc1C
inactive: outcome [1] | outcome [2] | outcome [3] | outcome [4] | outcome [5] | outcome [6] | outcome [7] | outcome [8] | Potency [9] | outcome [10] | Potency [11] | Potency [12] | Potency [13] | Potency [14]

CCCCNc1ccc(C(=O)OCCN(C)C)cc1
inactive: fluorescence, % of fluorescein [1] -0.108% [at 18.6 µM] | fluorescence, % of fluorescent control [2] 0.0181% [at 18.6 µM] | activity change [3] -0.0203% [at 18.6 µM] | fluorescence, % of fluorescent control [4] -0.282% [at 18.6 µM] | fluorescence, % of Rose Bengal [5] 0.315% [at 18.6 µM] | fluorescence, % of fluorescent control [6] 0.0923% [at 18.6 µM] | fluorescence, % of fluorescein control [7] -0.0132% [at 18.6 µM] | fluorescence, % of fluorescent control [8] 0.0537% [at 18.6 µM] | Potency [9] | outcome [10] | Potency [14] | Potency [15]
active: Potency [11] 5.07 µM | Potency [12] 2.85 µM | Potency [13] 5.07 µM

CCC(C=O)CC
inactive: outcome [1] | outcome [2] | outcome [3] | outcome [4] | outcome [5] | outcome [6] | outcome [7] | outcome [8] | Potency [9] | outcome [10] | Potency [11] | Potency [12] | Potency [13] | Potency [14] | Potency [15]

CC(C)N(c1ccccc1)C(C)C
inactive: outcome [1] | outcome [2] | outcome [3] | outcome [4] | outcome [5] | outcome [6] | outcome [7] | outcome [8] | Potency [9] | outcome [10] | Potency [11] | Potency [12] | Potency [13] | Potency [14] | Potency [15]

— PubChem BioAssay (Tox21)
